# In PubChem BioAssay (EPA / NIEHS):
# Results filed as inconclusive are left out. Activity calls are given as the source filed them. The calls were made as follows: active = hit-call score of the fitted dose curve at least 0.9, where 1 is the maximum; inconclusive = response in the unintended direction; inactive = score below 0.9.
# Target: human Retinoic Acid Receptor gamma (RARg), RARG (gene 5916) (UniProt P13631)
# Experiment: ATG_RARg_TRANS: Attagene TRANS-FACTORIAL HepG2 Assay for human Retinoic Acid Receptor gamma (RARg) (AID 2283009)
# Method in brief: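 Transient transfection of HepG2 with multi-reporter constructs, then 24 h chemical treatment. Total RNA isolated, reverse-transcribed, PCR-amplified, fluorescently labelled and resolved by capillary electrophoresis; activity scored as mRNA induction versus DMSO.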
# Chain of human Retinoic Acid Receptor gamma (RARg), RARG (gene 5916) (P13631 whole entry, looked up): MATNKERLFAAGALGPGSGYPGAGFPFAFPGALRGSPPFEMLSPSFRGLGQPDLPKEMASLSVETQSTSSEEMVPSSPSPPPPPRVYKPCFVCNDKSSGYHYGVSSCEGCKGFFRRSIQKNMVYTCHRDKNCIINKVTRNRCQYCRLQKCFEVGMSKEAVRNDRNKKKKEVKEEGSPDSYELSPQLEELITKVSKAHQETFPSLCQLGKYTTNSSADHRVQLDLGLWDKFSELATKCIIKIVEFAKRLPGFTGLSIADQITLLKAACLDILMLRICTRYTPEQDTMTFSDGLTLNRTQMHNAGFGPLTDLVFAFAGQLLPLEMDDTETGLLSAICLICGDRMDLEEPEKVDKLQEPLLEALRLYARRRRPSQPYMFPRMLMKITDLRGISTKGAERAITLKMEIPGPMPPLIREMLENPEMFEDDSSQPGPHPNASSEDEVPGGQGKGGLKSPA
row,SMILES,outcome
1,CCOC(=O)CC(=O)C(F)(F)C(F)(F)F,inactive
2,CC(O)C#CC(C)O (centres undefined),inactive
3,FC(F)(F)C(F)(F)C(F)(F)C(F)(F)C(F)(F)C(F)(F)CC[Si](Cl)(Cl)Cl,inactive
4,Cc1cc(O)c(C(C)(C)C)cc1C(C)(C)C,inactive
5,CCn1c2ccccc2c2ccccc21,inactive
6,C=CC(=O)OCC(F)(F)C(F)(F)C(F)(F)COC(=O)C=C,inactive
7,Cc1ccc(S(=O)(=O)C(I)I)cc1,inactive
8,CC(C)(C)C(=O)C1C(=O)c2ccccc2C1=O,inactive
9,CCCCCCCC/C=C\CCCCCCCC(=O)N(C)CC(=O)O,inactive
10,O=C(O)C(F)(F)C(F)(F)C(F)(F)C(=O)O,inactive
11,Nc1cccnc1N,inactive
12,Oc1ccc2c(c1)CCC2,inactive
13,Cc1cnccn1,inactive
14,OCCCC(F)(F)C(F)(F)C(F)(F)C(F)(F)C(F)(F)C(F)(F)C(F)(F)C(F)(F)F,inactive

# Target: human RAR-related Orphan Receptor beta (RORb), RORB (gene 6096) (UniProt Q92753)
# Sequence (Q92753 whole entry, looked up): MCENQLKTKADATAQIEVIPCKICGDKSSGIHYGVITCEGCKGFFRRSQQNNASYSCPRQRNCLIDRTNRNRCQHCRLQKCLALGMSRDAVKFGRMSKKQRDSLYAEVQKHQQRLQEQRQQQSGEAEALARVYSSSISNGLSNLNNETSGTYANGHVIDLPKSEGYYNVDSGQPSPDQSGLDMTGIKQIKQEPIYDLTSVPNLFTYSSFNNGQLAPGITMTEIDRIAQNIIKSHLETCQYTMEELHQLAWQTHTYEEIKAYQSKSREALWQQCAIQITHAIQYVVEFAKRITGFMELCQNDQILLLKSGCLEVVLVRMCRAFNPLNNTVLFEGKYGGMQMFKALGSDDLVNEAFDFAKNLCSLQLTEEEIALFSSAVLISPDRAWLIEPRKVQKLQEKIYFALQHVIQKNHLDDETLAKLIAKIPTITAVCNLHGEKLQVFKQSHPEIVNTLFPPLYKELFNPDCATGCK
# Experiment: ATG_RORb_TRANS: Attagene TRANS-FACTORIAL HepG2 Assay for human RAR-related Orphan Receptor beta (RORb) (AID 2283010)
# Method in brief: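 Readout is reporter-gene mRNA induction, detected as fluorescence after RT-PCR and capillary electrophoresis, fitted for gain of signal against DMSO controls. Transiently transfected HepG2 liver cells carrying GAL4-UAS reporter constructs were treated for 24 hours.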
row,SMILES,outcome
1,Cc1cc(O)c(C(C)(C)C)cc1C(C)(C)C,inactive
2,COC(F)(C(F)F)C(F)(F)F (centres undefined),inactive
3,O=C=Nc1cccc2c(N=C=O)cccc12,inactive
4,O=C(O)CCC(F)(F)C(F)(F)C(F)(F)F,inactive
5,CCN(CC)c1ccc(C=O)cc1,inactive

# Target: human RAR-related Orphan Receptor gamma (RORg), RORC (gene 6097) (UniProt P51449)
# Sequence (P51449 whole entry, looked up): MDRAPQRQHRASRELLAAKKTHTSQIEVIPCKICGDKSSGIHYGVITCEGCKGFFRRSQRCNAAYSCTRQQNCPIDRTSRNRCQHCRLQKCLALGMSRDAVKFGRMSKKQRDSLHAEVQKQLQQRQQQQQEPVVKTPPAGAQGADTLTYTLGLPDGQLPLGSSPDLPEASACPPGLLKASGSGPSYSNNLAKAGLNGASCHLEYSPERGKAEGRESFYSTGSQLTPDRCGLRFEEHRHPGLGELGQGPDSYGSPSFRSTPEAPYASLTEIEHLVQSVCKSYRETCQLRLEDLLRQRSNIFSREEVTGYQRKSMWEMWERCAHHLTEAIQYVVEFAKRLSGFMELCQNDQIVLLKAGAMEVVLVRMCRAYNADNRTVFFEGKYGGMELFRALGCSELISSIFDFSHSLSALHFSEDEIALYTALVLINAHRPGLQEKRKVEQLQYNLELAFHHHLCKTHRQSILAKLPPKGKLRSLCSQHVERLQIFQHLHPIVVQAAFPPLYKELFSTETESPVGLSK
# Experiment: ATG_RORg_TRANS: Attagene TRANS-FACTORIAL HepG2 Assay for human RAR-related Orphan Receptor gamma (RORg) (AID 2283011);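 as to AC50: potency for induction of reporter transcripts above DMSO so activators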
# Method in brief: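 Readout: reporter transcript induction (RT-PCR, fluorescent primer extension, capillary electrophoresis) after 24 h compound exposure of transiently transfected HepG2 cells carrying a RORg-Gal4 chimera and GAL4-UAS reporters; DMSO served as baseline, with increasing signal fitted.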
SMILES,AC50,outcome
CC(O)C#CC(C)O (centres undefined),136 µM (active),–
CCN(CC)c1ccc(C=O)c(O)c1,–,inactive
FC(F)(F)C(F)(F)C(F)(F)CC1CO1 (centres undefined),–,inactive
Cc1cc(O)c(C(C)(C)C)cc1C(C)(C)C,–,inactive
NC(=O)C(F)(F)C(F)(F)C(F)(F)F,–,inactive
C=CC(=O)OCC(F)(F)C(F)(F)C(F)(F)COC(=O)C=C,–,inactive
COC(F)(C(F)F)C(F)(F)F (centres undefined),–,inactive
CC(C)(C)C(=O)C1C(=O)c2ccccc2C1=O,–,inactive
O=S(=O)(OCC(F)(F)F)C(F)(F)C(F)(F)C(F)(F)C(F)(F)F,–,inactive
CCCCCCCC/C=C\CCCCCCCC(=O)N(C)CC(=O)O,–,inactive
O=C(O)C(F)(F)C(F)(F)C(F)(F)C(=O)O,–,inactive
CCN(CC)c1ccc2c(c1)Oc1cc(N(CC)CC)ccc1C21OC(=O)c2ccccc21,–,inactive
Nc1cccnc1N,–,inactive
Cc1cnccn1,–,inactive
O=C1C=CC(=O)N1c1ccccc1,–,inactive
Nc1cc([N+](=O)[O-])cc(Cl)c1O,–,inactive
O=C(O)C(F)(F)C(F)(F)C(F)(F)OC(F)(F)F,–,inactive

# Target: Retinoic acid receptor RXR-alpha (Homo sapiens) (UniProt P19793)
# Sequence (P19793 whole entry, looked up): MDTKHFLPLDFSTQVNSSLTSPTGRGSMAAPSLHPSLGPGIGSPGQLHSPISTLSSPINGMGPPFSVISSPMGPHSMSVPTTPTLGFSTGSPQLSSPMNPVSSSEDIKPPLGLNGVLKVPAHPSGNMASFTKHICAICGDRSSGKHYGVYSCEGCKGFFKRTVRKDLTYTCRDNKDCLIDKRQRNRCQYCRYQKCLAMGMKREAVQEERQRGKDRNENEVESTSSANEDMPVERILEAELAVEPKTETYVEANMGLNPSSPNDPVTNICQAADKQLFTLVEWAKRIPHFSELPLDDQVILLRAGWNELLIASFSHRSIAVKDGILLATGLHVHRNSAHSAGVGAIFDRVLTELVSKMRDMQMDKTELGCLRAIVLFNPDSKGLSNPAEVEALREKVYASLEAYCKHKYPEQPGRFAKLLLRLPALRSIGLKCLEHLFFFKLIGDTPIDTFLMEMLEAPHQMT
# Experiment: ATG_RXRa_TRANS: Attagene TRANS-FACTORIAL HepG2 Assay for human Retinoid X Receptor alpha (RXRa) (AID 2283012)
# Method in brief: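 Transient transfection of human HepG2 with multiple GAL4-UAS reporter constructs; 24 h compound exposure; total RNA isolated, reverse-transcribed, PCR-amplified, 6-FAM labelled, HpaI-cut, resolved by capillary electrophoresis. Positive-direction fit versus DMSO.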
SMILES,outcome,AC50
CCOC(=O)CC(=O)C(F)(F)C(F)(F)F,inactive,–
CC(O)C#CC(C)O (centres undefined),inactive,–
FC(F)(F)C(F)(F)C(F)(F)CC1CO1 (centres undefined),inactive,–
OCC(O)CC(F)(F)C(F)(F)C(F)(F)C(F)(F)F (centres undefined),inactive,–
OC(O)C(F)(F)C(F)(F)F,inactive,–
FC(F)(F)C(F)(F)C(F)(F)C(F)(F)C(F)(F)C(F)(F)CC[Si](Cl)(Cl)Cl,inactive,–
O=C=NCc1cccc(CN=C=O)c1,inactive,–
Cc1cc(O)c(C(C)(C)C)cc1C(C)(C)C,–,7.4 µM (active)
CCCCCCCCCCCCC[N+](C)(C)Cc1ccccc1,inactive,–
CCn1c2ccccc2c2ccccc21,inactive,–
NC(=O)C(F)(F)C(F)(F)C(F)(F)F,inactive,–
C=CC(=O)OCC(F)(F)C(F)(F)C(F)(F)COC(=O)C=C,inactive,–
Cc1ccc(S(=O)(=O)C(I)I)cc1,inactive,–
COC(F)(C(F)F)C(F)(F)F (centres undefined),inactive,–
CC1=CC2C3C=CC(C3)C2C1C (centres undefined),inactive,–
CC(C)(C)C(=O)C1C(=O)c2ccccc2C1=O,inactive,–
O=S(=O)(OCC(F)(F)F)C(F)(F)C(F)(F)C(F)(F)C(F)(F)F,inactive,–
CCCCCCCC/C=C\CCCCCCCC(=O)N(C)CC(=O)O,inactive,–
O=C(O)C(F)(F)C(F)(F)C(F)(F)C(=O)O,inactive,–
OCC(F)(F)C(F)(F)C(F)(F)C(F)(F)C(F)(F)C(F)(F)CO,inactive,–
CC(C)(C)c1cc(CCC(=O)NCCCCCCNC(=O)CCc2cc(C(C)(C)C)c(O)c(C(C)(C)C)c2)cc(C(C)(C)C)c1O,inactive,–
Nc1cccnc1N,inactive,–
Oc1ccc2c(c1)CCC2,inactive,–
Cc1cnccn1,inactive,–
O=C1C=CC(=O)N1c1ccccc1,inactive,–
Nc1cc([N+](=O)[O-])cc(Cl)c1O,inactive,–
OCCCC(F)(F)C(F)(F)C(F)(F)C(F)(F)C(F)(F)C(F)(F)C(F)(F)C(F)(F)F,–,23.8 µM (active)
O=C(O)C(F)(F)C(F)(F)C(F)(F)OC(F)(F)F,inactive,–
CCN=C1C=CC(=C(c2ccc(N(CC)CC)cc2)c2ccc(N(CC)CC)cc2)c2ccccc21,inactive,–
O=C(O)CCC(F)(F)C(F)(F)C(F)(F)F,inactive,–

# Target: human Retinoid X Receptor beta (RXRb), RXRB (gene 6257) (UniProt P28702)
# Sequence (P28702 whole entry, looked up): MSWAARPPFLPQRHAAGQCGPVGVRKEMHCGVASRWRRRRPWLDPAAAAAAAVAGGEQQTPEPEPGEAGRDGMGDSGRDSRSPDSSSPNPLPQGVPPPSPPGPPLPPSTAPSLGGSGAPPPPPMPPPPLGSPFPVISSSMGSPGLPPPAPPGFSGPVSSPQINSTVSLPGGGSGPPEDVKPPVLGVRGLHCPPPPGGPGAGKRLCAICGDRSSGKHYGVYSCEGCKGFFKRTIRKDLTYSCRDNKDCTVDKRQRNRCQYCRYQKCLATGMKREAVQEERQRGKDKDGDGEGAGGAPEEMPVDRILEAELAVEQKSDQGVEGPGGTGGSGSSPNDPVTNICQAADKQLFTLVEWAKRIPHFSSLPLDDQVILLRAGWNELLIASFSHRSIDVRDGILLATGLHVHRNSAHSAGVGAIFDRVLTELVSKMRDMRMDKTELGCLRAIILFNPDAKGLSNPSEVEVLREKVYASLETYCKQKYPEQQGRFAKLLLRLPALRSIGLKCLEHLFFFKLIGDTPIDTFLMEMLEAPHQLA
# Experiment: ATG_RXRb_TRANS: Attagene TRANS-FACTORIAL HepG2 Assay for human Retinoid X Receptor beta (RXRb) (AID 2283013)
# Method in brief: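 Transfect HepG2 with GAL4-UAS multi-reporter constructs (chimeric NR-Gal4, TRANS format); dose compound 24 h; isolate RNA, RT-PCR, FAM primer extension, HpaI digest; quantify by capillary electrophoresis; positive direction vs DMSO.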
row,SMILES,outcome
1,CC(O)C#CC(C)O (centres undefined),inactive
2,CCN(CC)c1ccc(C=O)c(O)c1,inactive
3,FC(F)(F)C(F)(F)C(F)(F)C(F)(F)C(F)(F)C(F)(F)CC[Si](Cl)(Cl)Cl,inactive
4,O=C=NCc1cccc(CN=C=O)c1,inactive
5,CCCCCCCCCCCCC[N+](C)(C)Cc1ccccc1,inactive
6,CC(C)(C)C(=O)C1C(=O)c2ccccc2C1=O,inactive
7,Nc1cccnc1N,inactive
8,Oc1ccc2c(c1)CCC2,inactive
